Among the test systems are EKVX NSCLC; SN12C renal; UO-31 renal; TK-10 renal; CAKI-1 renal; A498 renal; CCRF-CEM leukemia; MOLT-4 leukemia; SR leukemia; RPMI-8226 leukemia; OVCAR-8 ovarian; OVCAR-5 ovarian; OVCAR-4 ovarian; SK-OV-3 ovarian; IGROV1 ovarian; OVCAR-3 ovarian; NCI/ADR-RES ovarian; ACHN renal.
Assay in all cases: NCI-60 one-dose screen, 48 h (100 = growth as untreated, 0 = no growth, -100 = all killed)
What all share (settings): 10 µM unless noted

Drawing on PubChem BioAssay (NCI), this text covers growth for nine molecules.

This is part of a sample that, as a whole, favours compounds with a hit. Of some 83,000 tested, about 20% had one in any assay.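 Percent growth is the endpoint: 0 to 100 indicates growth inhibition (40 means 60% inhibition), 0 means no net growth, and negative values indicate cell death.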 Values without a mark were called inactive. Calls of active or inactive are those of the source. The calls were made as follows: active = growth percent below 10; inactive = the rest.

In the case of `C/C(=N\NC(=O)Cn1c(-c2ccc(S(C)(=O)=O)cc2)nc2ccccc21)c1ccc(Cl)cc1`, the growth in the test on EKVX NSCLC was 101%; in the test on SN12C renal, 97.4%; in the test with UO-31 renal it was 66.1%; with TK-10 renal, 109%; in the test with CAKI-1 renal, 91.9%; with A498 renal, 104%. Also, the growth with CCRF-CEM leukemia is 77%; with MOLT-4 leukemia, 79.7%; with SR leukemia, 87.9%; with RPMI-8226 leukemia, 87.1%; in the test with OVCAR-8 ovarian, 80.9%; in the test with OVCAR-5 ovarian it was 106%. Also, the growth in the test on OVCAR-4 ovarian was 100%; in the test on SK-OV-3 ovarian, 94.9%; in the test on IGROV1 ovarian, 92.6%; with OVCAR-3 ovarian it was 96.6%; with NCI/ADR-RES ovarian, 103%.

Turning to `CNC(=O)c1ccccc1Nc1nc(Nc2ccc3c(c2OC)CCC[C@H](N2CCN(CCO)CC2)C3)ncc1Cl`, the growth in the test with EKVX NSCLC is 11.8%; with SN12C renal it was 7.63% (active); in the test on UO-31 renal it was 6.91% (active); with TK-10 renal it was 26.2%; in the test on ACHN renal, 5.75% (active); in the test with CAKI-1 renal, -26.6% (active). For the same molecule, the growth in the test on CCRF-CEM leukemia was 7.29% (active); with MOLT-4 leukemia, -23.5% (active); in the test on SR leukemia it was -5.84% (active); in the test with RPMI-8226 leukemia, -13% (active); in the test with OVCAR-8 ovarian, 12.5%; in the test with OVCAR-5 ovarian, 11.1%. In addition, the growth in the test on OVCAR-4 ovarian is 4.95% (active); with SK-OV-3 ovarian it was -6.83% (active); in the test with IGROV1 ovarian, -36.9% (active); in the test with OVCAR-3 ovarian, 30.7%; in the test with NCI/ADR-RES ovarian, 14%.

As to `C1=C\COCc2cc(ccc2OCCN2CCCC2)Nc2nccc(n2)-c2cccc(c2)COC/1`, the growth in the test with EKVX NSCLC is 0.564% (active); with SN12C renal it was -26.6% (active); in the test on UO-31 renal, -29.2% (active); in the test on TK-10 renal, 55.3%; with CAKI-1 renal it was -44.8% (active); with A498 renal, -43.3% (active). The growth was 4.28% (active) with CCRF-CEM leukemia; -8.61% (active) with MOLT-4 leukemia; -8.75% (active) in the test on SR leukemia; 6.66% (active) in the test with OVCAR-8 ovarian; -6.58% (active) in the test on OVCAR-5 ovarian; -4.87% (active) in the test with OVCAR-4 ovarian. The growth in the test on SK-OV-3 ovarian is -27.6% (active); with IGROV1 ovarian, -18.7% (active); with OVCAR-3 ovarian it was 2.03% (active); in the test on NCI/ADR-RES ovarian it was 0.945% (active).

For `NC1=Nc2cc(OCCCN3Cc4ccccc4C3)c(OCC3CC3)cc2C12CCCC2`, the growth with EKVX NSCLC is 72.6%; in the test on SN12C renal it was 77.6%; in the test on UO-31 renal, 42.1%; in the test on TK-10 renal it was 78.4%; in the test with CAKI-1 renal it was 49.9%; with A498 renal, 68.4%. Also, the growth with CCRF-CEM leukemia is 37%; in the test with MOLT-4 leukemia, 44.2%; in the test with SR leukemia, -5.81% (active); in the test with RPMI-8226 leukemia it was 33.8%; in the test with OVCAR-8 ovarian it was 72%; in the test with OVCAR-5 ovarian it was 83.5%. The growth in the test on OVCAR-4 ovarian is 61.3%; in the test on SK-OV-3 ovarian, 70.1%; with IGROV1 ovarian it was 71.7%; with OVCAR-3 ovarian, 75.7%; with NCI/ADR-RES ovarian it was 79%.

As to `COc1cc2ncnc(Nc3ccc(O)cc3)c2cc1OC`, the growth is 66.3% in the test with EKVX NSCLC; 62.2% in the test on SN12C renal; 36.8% with UO-31 renal; 31.1% in the test with ACHN renal; 43.4% with CAKI-1 renal; 81.3% in the test on A498 renal. Moreover, the growth with MOLT-4 leukemia is 75.3%; in the test with SR leukemia it was 27.1%; in the test with RPMI-8226 leukemia, 97.2%; in the test with OVCAR-8 ovarian it was 70.7%; in the test on OVCAR-5 ovarian, 59.2%; with OVCAR-4 ovarian, 88.1%. In addition, the growth with SK-OV-3 ovarian was 5.29% (active); in the test on IGROV1 ovarian, 38.2%; in the test on OVCAR-3 ovarian, 87.4%; in the test on NCI/ADR-RES ovarian it was 91.3%.

`CO[C@H]1C[C@@H]2CC[C@@H](C)[C@@](O)(O2)C(=O)C(=O)N2CCCC[C@H]2C(=O)O[C@H]([C@H](C)C[C@@H]2CC[C@@H](O)[C@H](OC)C2)CC(=O)[C@H](C)/C=C(\C)[C@@H](O)[C@@H](OC)C(=O)[C@H](C)C[C@H](C)\C=C/C=C/C=C/1C`: the growth with EKVX NSCLC was 35.8%; in the test with UO-31 renal, 20.7%; in the test with TK-10 renal, 43.5%; in the test with ACHN renal it was 39.5%; with CAKI-1 renal, 39.6%; in the test on CCRF-CEM leukemia, 22.1%. The growth was 6.08% (active) in the test with MOLT-4 leukemia; 11.5% with SR leukemia; 23.8% in the test on RPMI-8226 leukemia; 38.7% in the test with OVCAR-8 ovarian; 56.6% with OVCAR-5 ovarian; 22.9% in the test on OVCAR-4 ovarian. Further, the growth with SK-OV-3 ovarian is 34.3%; in the test with IGROV1 ovarian, 13.8%; in the test on OVCAR-3 ovarian, 47.6%; in the test with NCI/ADR-RES ovarian, 49%.

As for `NC[C@@](O)(c1ccc(Cl)cc1)c1ccc(-c2cn[nH]c2)cc1`, the growth is 27.1% with EKVX NSCLC; -13.6% (active) in the test on UO-31 renal; 5.87% (active) in the test with TK-10 renal; 11.6% in the test on ACHN renal; 11.3% in the test on CAKI-1 renal; -2.12% (active) with A498 renal. In addition, the growth is 15.8% in the test on CCRF-CEM leukemia; 13.2% with MOLT-4 leukemia; 0.545% (active) in the test with SR leukemia; 19.1% in the test with RPMI-8226 leukemia; 29.1% in the test on OVCAR-8 ovarian; 18.8% in the test with OVCAR-5 ovarian. The growth was 16.9% in the test with OVCAR-4 ovarian; 20% in the test on SK-OV-3 ovarian; -18% (active) with IGROV1 ovarian; 52.4% in the test on OVCAR-3 ovarian; 40.9% in the test on NCI/ADR-RES ovarian.

On to `CC(=O)Nc1cccc(-n2c(=O)n(C3CC3)c(=O)c3c(Nc4ccc(I)cc4F)n(C)c(=O)c(C)c32)c1`, for which the growth with EKVX NSCLC was 46%; with SN12C renal, 49.7%; in the test with UO-31 renal, 12%; with ACHN renal, 42%; with CAKI-1 renal it was 27.1%; with A498 renal it was -34.4% (active). Moreover, the growth in the test with CCRF-CEM leukemia is 68.5%; with MOLT-4 leukemia, 65.5%; in the test on SR leukemia, 46.4%; in the test with RPMI-8226 leukemia it was 45.5%; with OVCAR-8 ovarian it was 39%; in the test on OVCAR-5 ovarian, 6.47% (active). Further, the growth is 37% in the test on OVCAR-4 ovarian; 11.3% in the test on SK-OV-3 ovarian; 16.9% in the test with IGROV1 ovarian; 85.5% with OVCAR-3 ovarian; 46.6% in the test with NCI/ADR-RES ovarian.

Take `CNc1ncc2cc(-c3cc(NC(=O)NCCC(C)(C)C)c(F)cc3C)c(C)nc2n1`: the growth in the test with EKVX NSCLC is 29.4%; in the test with SN12C renal, 18.6%; in the test on UO-31 renal, 3.87% (active); with ACHN renal, 5.23% (active); with CAKI-1 renal it was 4.36% (active); in the test with CCRF-CEM leukemia it was 63.1%. Besides, the growth in the test on MOLT-4 leukemia was 20.6%; in the test on SR leukemia, 17.7%; in the test with RPMI-8226 leukemia it was 21%; in the test on OVCAR-8 ovarian it was 27%; in the test on OVCAR-5 ovarian, 6.28% (active); in the test with OVCAR-4 ovarian it was 33.2%. Also, the growth was -26% (active) in the test on SK-OV-3 ovarian, -10.2% (active) in the test with IGROV1 ovarian and 54.5% in the test with OVCAR-3 ovarian.
